Results reported in PubChem BioAssay (EPA / NIEHS).
Results filed as inconclusive are left out. The source made the active and inactive calls. Rule for the calls, unless noted: active = hit-call score of the fitted dose curve at least 0.9, where 1 is the maximum; inconclusive = response in the unintended direction; inactive = score below 0.9.

Key:
[1] = CPHEA_Stoker_NIS_Cytotoxicity: Cytotoxicity Assessment for CPHEA's Radioactive Iodide Uptake (RAIU) Assay for Sodium/Iodide Symporter (NIS) Inhibition, Stoker and Laws Labs (AID 2283897);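 for AC50: active means loss of ATP signal versus DMSO meaning cytotoxicity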
Outline: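 hNIS-HEK293T-EPA human kidney cells were exposed for 2 hours at room temperature to test chemicals (0.001–100uM, 0.5% final DMSO) in HEPES-buffered HBSS, pH 7.4. Viability was read as ATP content by luciferase bioluminescence, loss of signal versus DMSO.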

[2] = system: Sodium/Iodide Symporter (NIS), SLC5A5 (gene 6528); assay: CPHEA_Stoker_NIS_Inhibition_RAIU: CPHEA's Radioactive Iodide Uptake (RAIU) Assay for Sodium/Iodide Symporter (NIS) Inhibition, Stoker and Laws Labs (AID 2283841)
Outline: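 HEK293T cells stably expressing human NIS (hNIS-HEK293T-EPA) were exposed to test chemicals at 0.001–100uM (0.5% final DMSO) with 125I at a final 329pM in HBSS/10mM HEPES pH 7.4. After 2 hours at room temperature and ice-cold washes, intracellular 125I was counted as CPM and normalized to DMSO wells.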

[3] = CEETOX_H295R_11DCORT_noMTC: CeeTox H295R High-throughput Steroidogenesis Assay for 11-Deoxycortisol (11DCORT), maximum tolerated concentration (MTC) filtered results only (AID 2283911; active = hit-call score of the fitted dose curve at least 0.9, where 1 is the maximum; inactive = score below 0.9); conditions: actives raise or lower the signal
Outline: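 Readout is 11-deoxycortisol in culture medium by reverse-phase HPLC with MS/MS, after 48 h chemical treatment of forskolin-primed H295R cells. Values are relative to DMSO and unfiltered for cytotoxicity.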

[4] = CEETOX_H295R_OHPREG_noMTC: CeeTox H295R High-throughput Steroidogenesis Assay for OH-Pregnenolone (OHPREG), maximum tolerated concentration (MTC) filtered results only (AID 2283912; active = hit-call score of the fitted dose curve at least 0.9, where 1 is the maximum; inactive = score below 0.9); conditions: actives raise or lower the signal
Outline: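 Steroidogenesis in H295R cells (OECD 456, modified): after 48 h forskolin priming and 48 h chemical treatment, secreted 17alpha-hydroxypregnenolone is measured by HPLC-MS/MS. Activity is fitted in both directions against DMSO; concentrations are not filtered by MTT-based MTC.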

[5] = CEETOX_H295R_OHPROG_noMTC: CeeTox H295R High-throughput Steroidogenesis Assay for OH-Progesterone (OHPROG), maximum tolerated concentration (MTC) filtered results only (AID 2283914; active = hit-call score of the fitted dose curve at least 0.9, where 1 is the maximum; inactive = score below 0.9); conditions: actives raise or lower the signal
Outline: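 Forskolin 10 uM, 48 h prestim → test cmpd in DMSO (0.1% final), 48 h → medium MTBE extraction → LC-MS/MS quant of 17alpha-OH-progesterone. Bidirectional fit vs DMSO; no MTT-based MTC filtering.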

[6] = target: zebrafish Thyroid Hormone Receptor alpha (TRa), thraa (gene 30670) (UniProt Q98867); assay: ATG_zfTRa_XSP2: Attagene TRANS-FACTORIAL Multi-Species (XSP1) HepG2 Assay for zebrafish Thyroid Hormone Receptor alpha (TRa) (AID 2283832);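 note: actives raise zebrafish TRa-Gal4 reporter transcript above DMSO baseline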
Sequence of zebrafish Thyroid Hormone Receptor alpha (TRa), thraa (gene 30670) (Q98867 whole entry, looked up, the tested form may be a part): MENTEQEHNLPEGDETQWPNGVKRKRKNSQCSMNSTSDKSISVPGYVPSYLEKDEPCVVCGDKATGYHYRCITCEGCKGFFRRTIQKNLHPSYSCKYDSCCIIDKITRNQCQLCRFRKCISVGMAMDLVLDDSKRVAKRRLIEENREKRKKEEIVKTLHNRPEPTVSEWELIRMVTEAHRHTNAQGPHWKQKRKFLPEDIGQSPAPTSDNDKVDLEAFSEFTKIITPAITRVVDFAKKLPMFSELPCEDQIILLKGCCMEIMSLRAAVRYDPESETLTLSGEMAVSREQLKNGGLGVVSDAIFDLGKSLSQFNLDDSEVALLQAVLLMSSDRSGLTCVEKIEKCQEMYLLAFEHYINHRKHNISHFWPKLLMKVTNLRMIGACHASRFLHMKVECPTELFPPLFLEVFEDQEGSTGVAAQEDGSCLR
Outline: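 HepG2 transiently transfected with GAL4-UAS reporter units and chimeric zebrafish TRa-Gal4; reporter mRNA quantified after 24 h dosing by RT-PCR, HpaI digestion and capillary electrophoresis fluorescence. Gain of signal vs DMSO; XSP2 medium contains 3 nM 6-alpha-fluorotestosterone, 1.5 nM norgestrel.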

[7] = system: turtle Thyroid Hormone Receptor, alpha (TRa), gene 101949057; assay: ATG_trTRa_XSP2: Attagene TRANS-FACTORIAL Multi-Species (XSP1) HepG2 Assay for turtle Thyroid Hormone Receptor, alpha (TRa) (AID 2283834);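 note: hits raise reporter mRNA over the DMSO baseline so AC50 marks activators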
Method: (§1) ATG_XSP2_multi-species_TRANS is a cell-based, multiplexed assay created by modifying the existing Attagene TRANS-FACTORIAL system to include a panel of nuclear receptors from some or all the following species: human (Homo sapiens), mouse (Mus musculus), frog (Xenopus laevis), zebrafish (Danio rerio), chicken (Gallus gallus), and turtle (Chrysemys picta). The ECOTOX-FACTORIAL format uses HepG2, a human liver cell line, with measurements taken at 24 hours after chemical dosing in a 24-well plate. Xsp2 included 3 nM 6-alpha-fluorotestosterone and 1.5 nM norgestrel to stimulate the androgen receptor.ATG_trTRa_XSP2 is one of 29 assay components measured or calculated from the ATG_XSP2_multi-species_TRANS assay. It is designed to make measurements of mRNA induction, a form of inducible reporter, as detected with fluorescence intensity signals by Reverse transcription polymerase chain reaction (RT-PCR) and Capillary electrophoresis technology.The assay endpoint ATG_trTRa_XSP2 was analyzed in the positive analysis fitting direction relative to DMSO as the negative control and baseline of activity. […] Furthermore, this assay endpoint can be referred to as a primary readout, because this assay has produced multiple assay endpoints where this one serves a reporter gene function. […]

[8] = ATG_M_61_XSP2: Attagene TRANS-FACTORIAL Multi-Species (XSP2) HepG2 Assay for M61 Transcription Factor (Internal Marker) (AID 2283835; active = hit-call score of the fitted dose curve at least 0.9, where 1 is the maximum; inactive = score below 0.9;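 note: reporter mRNA of an internal background marker read by RT-PCR and capillary electrophoresis; active means a rise in signal above the DMSO baseline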)
Method: as §1, with “receptor.ATG_M_61_XSP2” for “receptor.ATG_trTRa_XSP2”, “technology.This” for “technology.The”, “endpoint, ATG_M_61_XSP2,” for “endpoint ATG_trTRa_XSP2”, “secondary” for “primary”, “background control” for “reporter gene”

[9] = target: zebrafish Thyroid Hormone Receptor beta (TRb), thrb (gene 30607) (UniProt Q9PVE4); assay: ATG_zfTRb_XSP2: Attagene TRANS-FACTORIAL Multi-Species (XSP1) HepG2 Assay for zebrafish Thyroid Hormone Receptor beta (TRb) (AID 2283836)
Sequence of zebrafish Thyroid Hormone Receptor beta (TRb), thrb (gene 30607) (Q9PVE4 whole entry, looked up, the tested form may be a part): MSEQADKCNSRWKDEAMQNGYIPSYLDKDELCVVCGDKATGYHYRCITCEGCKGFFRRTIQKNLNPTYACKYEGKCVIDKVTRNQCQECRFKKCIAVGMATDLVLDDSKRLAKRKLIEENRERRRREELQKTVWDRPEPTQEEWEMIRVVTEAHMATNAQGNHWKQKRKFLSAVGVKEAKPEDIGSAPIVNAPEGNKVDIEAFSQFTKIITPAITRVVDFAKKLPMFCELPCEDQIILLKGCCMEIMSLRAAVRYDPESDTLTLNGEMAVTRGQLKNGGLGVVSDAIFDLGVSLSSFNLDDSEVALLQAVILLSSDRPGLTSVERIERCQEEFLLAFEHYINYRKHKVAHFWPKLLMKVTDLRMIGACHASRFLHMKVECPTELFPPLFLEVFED
Outline: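 HepG2 cells transiently transfected with chimeric zebrafish TRb-GAL4 reporter units, dosed 24 h with 3 nM 6-alpha-fluorotestosterone and 1.5 nM norgestrel present. Reporter mRNA quantified by RT-PCR and capillary electrophoresis; gain fitted against DMSO.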

[10] = target: human Thyroid hormone Receptor beta (TRb), THRB (gene 7068) (UniProt P10828); assay: ATG_hTRb_XSP2: Attagene TRANS-FACTORIAL Multi-Species (XSP2) HepG2 Assay for human Thyroid hormone Receptor beta (TRb) (AID 2283840);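 note: actives raise reporter mRNA so potency reflects agonist-like gain of signal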
Sequence of human Thyroid hormone Receptor beta (TRb), THRB (gene 7068) (P10828 whole entry, looked up, the tested form may be a part): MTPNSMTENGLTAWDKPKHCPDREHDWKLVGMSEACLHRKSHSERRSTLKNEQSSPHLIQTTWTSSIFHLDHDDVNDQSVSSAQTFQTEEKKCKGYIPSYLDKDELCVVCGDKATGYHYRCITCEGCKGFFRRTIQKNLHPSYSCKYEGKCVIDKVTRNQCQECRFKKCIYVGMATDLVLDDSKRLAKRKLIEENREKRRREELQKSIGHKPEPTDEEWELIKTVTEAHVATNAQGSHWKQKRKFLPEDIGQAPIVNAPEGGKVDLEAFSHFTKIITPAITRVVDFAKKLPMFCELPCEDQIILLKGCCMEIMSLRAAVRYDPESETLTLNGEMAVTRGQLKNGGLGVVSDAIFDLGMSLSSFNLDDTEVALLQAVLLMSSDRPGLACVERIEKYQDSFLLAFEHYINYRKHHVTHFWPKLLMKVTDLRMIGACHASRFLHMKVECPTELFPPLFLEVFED
Outline: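 In this cell-based multiplex, HepG2 liver cells carrying transfected GAL4-UAS reporter constructs are exposed to chemical for 24 hours, then reporter transcripts are measured by RT-PCR with capillary electrophoresis, scored as gain of signal against DMSO.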

O=C(CCCN1CCC(O)(c2ccc(Cl)cc2)CC1)c1ccc(F)cc1
outcome [1]: inactive

Cc1cc(Cc2cc(C)cc(C(C)(C)C)c2O)c(O)c(C(C)(C)C)c1
outcome [2]: inactive
outcome [1]: inactive

NCCN
AC50 [2]: 4.18 µM (active)
outcome [1]: inactive

O=C(O)C(F)(F)OC(F)(F)C(F)(F)OC(F)(F)C(F)(F)OC(F)(F)C(F)(F)C(F)(F)C(F)(F)F
outcome [2]: inactive

Cc1[nH]nc2c1N=C(c1ccccc1Cl)c1cc([N+](=O)[O-])ccc1N2
outcome [2]: inactive
outcome [1]: inactive

O=C1OC2(c3ccccc31)c1cc(I)c(O)c(I)c1Oc1c2cc(I)c(O)c1I
AC50 [2]: 0.248 µM (active)
outcome [1]: inactive

C/C=C/C(=O)C1=C(C)CCCC1(C)C
outcome [3]: inactive
outcome [4]: inactive
AC50 [5]: 37.1 µM (active)

NC(=NCCCCCCN=C(N)/N=C(\N)Nc1ccc(Cl)cc1)/N=C(\N)Nc1ccc(Cl)cc1
outcome [2]: inactive
AC50 [1]: 87 µM (active)

CCCCC(CC)C(=O)O (configuration not stated)
outcome [2]: inactive
outcome [1]: inactive

Cc1cc(C(C)(C)C)c(O)c(C(C)(C)C)c1
outcome [2]: inactive
outcome [1]: inactive

O=C(O)C(=O)O
outcome [2]: inactive
outcome [1]: inactive

CC(C)c1c(C(=O)Nc2ccccc2)c(-c2ccccc2)c(-c2ccc(F)cc2)n1CC[C@@H](O)C[C@@H](O)CC(=O)O
outcome [2]: inactive
outcome [1]: inactive

O=C(CC(=O)C(F)(F)C(F)(F)C(F)(F)F)c1cccs1
AC50 [2]: 13.5 µM (active)

C[C@]12CC[C@@H]3c4ccc(O)cc4CC[C@H]3[C@@H]1C[C@@H](O)[C@@H]2O
outcome [6]: inactive
outcome [7]: inactive
outcome [8]: inactive
outcome [9]: inactive
outcome [10]: inactive

CCCCCCc1ccc(N)cc1
outcome [2]: inactive
outcome [1]: inactive

CCCCCCCCCCCC
outcome [2]: inactive
outcome [1]: inactive

CN(CCO)S(=O)(=O)C(F)(F)C(F)(F)C(F)(F)C(F)(F)C(F)(F)C(F)(F)C(F)(F)C(F)(F)F
outcome [2]: inactive

OCC(F)(F)C(F)(F)C(F)(F)C(F)(F)C(F)(F)C(F)(F)C(F)(F)C(F)(F)C(F)(F)C(F)(F)C(F)(F)F
outcome [2]: inactive

O=C(O)CCC(F)(F)C(F)(F)C(F)(F)C(F)(F)C(F)(F)F
outcome [2]: inactive

CCCCc1oc2ccccc2c1C(=O)c1cc(I)c(OCCN(CC)CC)c(I)c1
outcome [1]: inactive
